{
  "source": "PubChem BioAssay AID588397",
  "about": "(National Center for Advancing Translational Sciences (NCATS), 2011)",
  "note": "Out of some 1,300 compounds screened, about 1,000 (77%) were called active. Another 7% or so got no clear call; they are omitted. The set was probably picked from earlier hits. The list shows a part of the results. A number with no mark means an inactive call. The call rests on the fitted dose curve; in most records, active means well fitted inhibition curve with a large enough effect; inconclusive means small, poorly fitted or top-dose-only effect; inactive means no such curve, though single readings can be large or run the other way. On the % scale 0 is the no-effect control and ±100 the full control effect; potency means the concentration at half of the fitted maximal effect.",
  "data": [
    {"experiment": "qHTS of small molecules that selectively kill Giardia lamblia: Hit Validation;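 further: viability measured as ATP content by luminescence so killing lowers signal; nearly all actives have a fitted effect of over 65% in size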.", "conditions": "Giardia lamblia trophozoite viability, dose-response; series mostly up to 38.3 µM; activity change, negative = killing: at the top concentration", "from_the_text": "Giardia lamblia is a human pathogen afflicting impoverished nations, and the most common cause of outbreaks of diarrhea in the United States. Giardia has been classified by the CDC as a category B bioterrorism organism. The favored anti giardiasis drugs in the US are metronidazole or tinidazole, compounds that have undesirable side effects. Moreover, increasing resistance to drug regimes and recurrence are a concern. It is thus clear that alternative drug treatments are needed.\nIn a collaboration between the University of Maryland, College Park and the NIH Chemical Genomics Center, a bioluminescence Giardia viability assay based on the trophozoites' ATP content was developed. This assay is suitable for high throughput screening, and miniaturized the assay for compound screening in 1536-well plates. The goal of the project is to screen the Molecular Libraries Small Molecule Repository (MLSMR) for compounds that selectively kill Giardia trophozoites.\nNIH Chemical Genomics Center [NCGC]\nNIH Molecular Libraries Probe Centers Network [MLPCN]\nAssay Submitter (PI): Osnat Herzberg, University of Maryland, College Park, MD.\n1. Dispense 2 ul/well media\n2. Dispense 23 nl/well compounds\n3. Dispense 4 ul/well Giardia trophozoites at a concentration of 100 cells/well\n4. Incubate 48 hrs at 37 deg C anaerobically\n5. Dispense 4 ul/well ATPLite 1-Step Luminescence assay kit\n6. Incubate 15-30 min at room temperature\n7. Read luminescence signal on ViewLux plate reader", "units": {"activity change, negative = killing": "%"}, "values": [
      {"smiles": "CCOc1ccc(-c2cc(C(=O)N3CCC4(CC3)OCCO4)c3ccccc3n2)cc1", "Potency": "7290 nM (active)"},
      {"smiles": "COc1ccc(C[C@H]2NC[C@H](O)[C@H]2OC(C)=O)cc1", "Potency": "650 nM (active)"},
      {"smiles": "CC1=C(N2CC2)C(=O)C(CO)=C(N2CC2)C1=O", "Potency": "115 nM (active)"},
      {"smiles": "COC(COC(N)=O)C1=C(N2CC2)C(=O)C(C)=C(N2CC2)C1=O", "note": "(centres undefined)", "Potency": "729 nM (active)"},
      {"smiles": "CCn1nc(/C=C/c2ccccc2)nc2c(=O)n(C)c(=O)nc1-2", "Potency": "146 nM (active)"},
      {"smiles": "NN=C(N)N", "activity change, negative = killing": -24.8},
      {"smiles": "Cc1ccc(-c2nc3c(=O)n(C)c(=O)nc-3n(C)n2)cc1", "Potency": "103 nM (active)"},
      {"smiles": "CCOC(=O)C1CCCN(c2ccc([N+](=O)[O-])c3nonc23)C1", "note": "(centres undefined)", "Potency": "1160 nM (active)"},
      {"smiles": "Cc1ncc([N+](=O)[O-])n1CCOc1nonc1N", "Potency": "1030 nM (active)"},
      {"smiles": "COC(=O)c1nc(-c2ccc3c(n2)C(=O)C(N)=C(OC)C3=O)c(N)c(-c2ccc(OC)c(OC)c2O)c1C", "Potency": "2590 nM (active)"},
      {"smiles": "CC1CC(C)CC(C)C(O)C(C#N)=CC=CCC(C2CCCC2C(=O)O)OC(=O)CC(O)C(C)C1", "note": "(centres undefined)", "Potency": "326 nM (active)"},
      {"smiles": "O=[N+]([O-])c1ccc(O)c([N+](=O)[O-])c1", "Potency": "2310 nM (active)"},
      {"smiles": "Cc1cc([N+](=O)[O-])c2ccccc2[n+]1[O-]", "Potency": "206 nM (active)"},
      {"smiles": "C=CC1CN2CCC1CC2[C@@H](OC(=O)c1ccc(OC)cc1)c1ccnc2ccccc12", "note": "(some centres undefined)", "Potency": "818 nM (active)"},
      {"smiles": "COC1/C=C/C=C(\\C)Cc2cc(O)c(Cl)c(c2)N(C)C(=O)CC(OC(=O)C(C)C)C2(C)OC2C(C)C2CC1(O)NC(=O)O2", "note": "(centres undefined)", "Potency": "460 nM (active)"},
      {"smiles": "Cc1ncc([N+](=O)[O-])n1CCOC(N)=O", "Potency": "3260 nM (active)"},
      {"smiles": "O=c1c2ccccc2nc(/C=C/c2ccc(O)cc2)n1-c1cccc(O)c1", "activity change, negative = killing": -17.3},
      {"smiles": "CC1Oc2cc3c(-c4c(O)cc(O)c5c(O)c6c(cc45)OC(C)C(C)C6=O)c(O)cc(O)c3c(O)c2C(=O)C1C", "note": "(centres undefined)", "Potency": "1030 nM (active)"},
      {"smiles": "c1ccc2c(c1)[IH]c1ccccc1-2", "Potency": "460 nM (active)"},
      {"smiles": "CC(=O)OC1(C)CC(C)C(=O)C(C(O)CC2CC(=O)NC(=O)C2)C1", "note": "(centres undefined)", "Potency": "18.3 nM (active)"},
      {"smiles": "Cc1nc2c(=O)n(C)c(=O)nc-2n(C)n1", "Potency": "259 nM (active)"},
      {"smiles": "CN1CCN(c2ccc([N+](=O)[O-])c3cccnc23)CC1", "Potency": "1030 nM (active)"},
      {"smiles": "O=[N+]([O-])c1oc2ccc3ccccc3c2c1CCO", "Potency": "51.6 nM (active)"},
      {"smiles": "Cc1ccc(C(c2nnnn2Cc2ccccc2)N2CC=C(c3ccc(F)cc3)CC2)cc1", "note": "(centres undefined)", "activity change, negative = killing": 6.65},
      {"smiles": "CN(c1ccccc1)c1ccc([N+](=O)[O-])c2nonc12", "Potency": "410 nM (active)"},
      {"smiles": "Cc1cccc(-n2c(/C=C/c3ccc([N+](=O)[O-])o3)nc3ccccc3c2=O)c1", "Potency": "1630 nM (active)"},
      {"smiles": "O=[N+]([O-])c1cc([As](=O)(O)c2ccc(O)c([N+](=O)[O-])c2)ccc1O", "Potency": "818 nM (active)"},
      {"smiles": "C[C@@H]1C[C@@H]([C@H](O)CC2CC(=O)NC(=O)C2)C(=O)[C@@H](C)C1", "Potency": "183 nM (active)"},
      {"smiles": "C[N+]12CCC(CC1)C(=C(c1ccccc1)c1ccccc1)C2", "activity change, negative = killing": -5.4},
      {"smiles": "CC(C)(O)C1C2OC(=O)C1C1(O)CC3OC34C(=O)OC2C14C", "note": "(centres undefined)", "activity change, negative = killing": 2.07},
      {"smiles": "CC1CN(c2ccc([N+](=O)[O-])c3cccnc23)CC(C)N1", "note": "(centres undefined)", "Potency": "1300 nM (active)"},
      {"smiles": "CC1CC(C)(O)CC(C(O)CC2CC(=O)NC(=O)C2)C1=O", "note": "(centres undefined)", "Potency": "146 nM (active)"},
      {"smiles": "COC12C(COC(N)=O)C3=C(C(=O)C(C)=C(N)C3=O)N1CC1C2N1C", "note": "(centres undefined)", "Potency": "5790 nM (active)"},
      {"smiles": "O=[N+]([O-])c1cc([As](=O)(O)O)ccc1O", "Potency": "5790 nM (active)"},
      {"smiles": "COc1ccc(CC2NCC(O)C2OC(C)=O)cc1", "note": "(centres undefined)", "Potency": "1030 nM (active)"},
      {"smiles": "c1ccc2c(c1)[I+]c1ccccc1-2", "Potency": "146 nM (active)"},
      {"smiles": "C[C@H]1C[C@@H](C)C(=O)[C@@H]([C@H](O)CC2CC(=O)NC(=O)C2)C1", "Potency": "72.9 nM (active)"},
      {"smiles": "[Hg+][c]1ccccc1", "Potency": "4100 nM (active)"},
      {"smiles": "Cc1nnc2ccc(-c3cccc(C(F)(F)F)c3)nn12", "activity change, negative = killing": -28.2},
      {"smiles": "COC(/C(C)=C/C=C/C(C)=C/c1coc(C)n1)C(C)C1CC(O)C2(C)OC2C=CC(C)C2CC(CC(=O)O2)CC2OC2C(=O)O1", "note": "(centres undefined)", "Potency": "23.1 nM (active)"},
      {"smiles": "O=[N+]([O-])c1ccc(-c2ccccc2)c([As](=O)(O)O)c1", "Potency": "259 nM (active)"},
      {"smiles": "CNC(=O)Oc1cccc(-c2cn3cc(Cl)ccc3n2)c1", "Potency": "2050 nM (active)"},
      {"smiles": "Cc1nc2ccccc2c(=O)n1-c1cc([N+](=O)[O-])cc([N+](=O)[O-])c1", "Potency": "10300 nM (active)"},
      {"smiles": "COc1ccc(OC(=O)N2C/C(=C/c3ccccc3)C(=O)/C(=C\\c3ccccc3)C2)cc1", "Potency": "1160 nM (active)"},
      {"smiles": "ClCCOCCCl", "activity change, negative = killing": -5.76},
      {"smiles": "CN1CCCN(c2ccc([N+](=O)[O-])nc2)CC1", "Potency": "6500 nM (active)"},
      {"smiles": "CCCCn1c(=O)c(C(=O)NCc2ccccc2OC)c(O)c2ccccc21", "activity change, negative = killing": -4.32},
      {"smiles": "CC(=O)OC[C@]12CCC(C)=C[C@H]1O[C@@H]1[C@H](O)[C@@H](OC(C)=O)[C@@]2(C)[C@]12CO2", "Potency": "5160 nM (active)"},
      {"smiles": "COC(=O)C12OCC34C(CC5C(C)=C(O)C(=O)CC5(C)C3C(O)C1O)OC(=O)C(OC(=O)/C=C(\\C)C(C)C)C24", "note": "(centres undefined)", "Potency": "579 nM (active)"},
      {"smiles": "O=c1c2ccccc2nc(/C=C/c2ccc([N+](=O)[O-])o2)n1-c1ccc(O)cc1", "Potency": "290 nM (active)"},
      {"smiles": "CN(C)C(=O)Oc1ccc(Br)c2ccccc12", "activity change, negative = killing": 12.9},
      {"smiles": "Fc1ccc(C2NCCc3[nH]cnc32)cc1", "note": "(centres undefined)", "activity change, negative = killing": 10.2},
      {"smiles": "NC(=O)c1cc(N2CC2)c([N+](=O)[O-])cc1[N+](=O)[O-]", "Potency": "650 nM (active)"},
      {"smiles": "Cn1nc(-c2ccccc2)nc2c(=O)n(C)c(=O)nc1-2", "Potency": "163 nM (active)"}
    ]}
  ]
}
